Screening data as filed in PubChem.
The list is not random: actives were taken first. Their share in the collection is about 2.4%.
D2 PAM-1: D2 dopamine receptor (human) potentiation | P14416 | HEK293 T-REx D2, calcium flux, EC20 dopamine potentiation | potentiation, % at 10 µM | 340,000 tested, 0.34% active | AID 485347;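 active means potentiation over 3 SD above the plate norm, cut at about 30% in these data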
Target sequence (P14416 whole entry, looked up): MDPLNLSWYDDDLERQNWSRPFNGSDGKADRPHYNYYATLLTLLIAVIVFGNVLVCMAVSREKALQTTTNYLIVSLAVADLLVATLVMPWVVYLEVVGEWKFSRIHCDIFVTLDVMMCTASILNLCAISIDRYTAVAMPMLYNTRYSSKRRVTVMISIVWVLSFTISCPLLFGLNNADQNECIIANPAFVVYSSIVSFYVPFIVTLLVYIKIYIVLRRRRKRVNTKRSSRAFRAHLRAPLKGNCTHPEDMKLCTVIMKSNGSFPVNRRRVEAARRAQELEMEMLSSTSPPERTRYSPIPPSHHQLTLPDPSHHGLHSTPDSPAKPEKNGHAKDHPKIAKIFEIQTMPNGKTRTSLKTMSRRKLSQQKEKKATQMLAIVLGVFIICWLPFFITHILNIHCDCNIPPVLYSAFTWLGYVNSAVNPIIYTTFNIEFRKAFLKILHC
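Primary screen. Calcium kinetics in induced HEK293 T-REx D2 cells: compound pre-addition 180 s, EC20 dopamine, 180 s more.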
D2 antagonist: antagonists of human D2 dopamine receptor. HEK293 TREx D2 cells, calcium flux, dopamine EC80. AID 485344. 340,000 tested, 2% active. P14416. inhibition, % at 10 µM; in the data active means inhibition above about 30%; inactive means below that, where a call was filed
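Dopamine at EC80 is the agonist stimulus; test compounds precede it by 180 s. Calcium flux read kinetically in a force-coupled, inducible HEK293 T-REx D2 cell line.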
D2 ag-1: D2 dopamine receptor (human) agonism; P14416; HEK293 T-REx D2 cells, calcium flux agonist mode; activation, % at 2 µM; 340,000 tested, 0.53% active;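 active means activation over 3 SD above normal in the single-dose calcium agonist read, cut at about 30% in these data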
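Tetracycline-induced HEK293 T-REx cells with force-coupled D2 receptor, plated overnight at 30 C, loaded with no-wash calcium dye. After a 10 s baseline, compound was pin-added and calcium flux read kinetically for 180 s; calcium rises flagged agonists.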
D2 ag-2: activates the human D2 dopamine receptor | P14416 | DiscoveRx PathHunter D2 beta-arrestin, luminescence, 90 min; 100% = 57 uM dopamine signal | AID 624465 | 360,000 tested, 0.084% active | activation, % (no concentration beside the values); in the data active means activation above about 40%; inconclusive means between about 15% and that limit
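Agonist mode: compounds alone added to overnight-plated D2 PathHunter cells for 90 min at 37 C, with 57 uM final dopamine (EC100) defining full response. Beta-arrestin recruitment detected by chemiluminescent reagent, read after 1 h at ambient temperature.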
D2 PAM-2: potentiates the human D2 dopamine receptor allosterically; P14416; DiscoveRx D2 beta-arrestin cells, luminescence, 90 min; 100% = 57 uM dopamine signal; potentiation, % (no concentration beside the values); 360,000 tested, 0.23% active; AID 624464; in the data active means potentiation above about 50%; inconclusive means mostly about 30% to 49%
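PathHunter D2 cells, attached overnight at 37 deg C, received compound in DMSO plus dopamine at EC20 (50 nM final) for 90 min at 37 deg C. Beta-arrestin recruitment was read as luminescence after 1 h with detection reagent at ambient temperature.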
Each line names hits and unclear results; the compound was inactive in the other large screens.

COc1ccc(C)cc1NC(=O)c1oc2ccc(S(=O)(=O)N3CCC4(CC3)OCCO4)cc2c1C	none (no result: D2 antagonist, D2 ag-2, D2 PAM-2)
Nc1nc(NC(=O)/C=C\C(=O)O)nn1-c1ccccc1	D2 antagonist 36
COc1ccc(C2=C(Nc3ccc(Br)c(C)c3)c3ccccc3C2=O)cc1	none (no result: D2 antagonist, D2 ag-2, D2 PAM-2)
Cc1ccc(-n2ncc(C(=O)NCc3ccco3)c2C2CCN(C(=O)OC(C)(C)C)CC2)c(C)c1	none (no result: D2 antagonist, D2 ag-2, D2 PAM-2)
COCCCn1c(=O)c2sccc2n(Cc2cccc(C)c2)c1=O	D2 antagonist 41.1
Cc1cccn2c(=O)c(C(=O)NCCc3ccc(S(N)(=O)=O)cc3)c(O)nc12	none (no result: D2 antagonist, D2 ag-1, D2 ag-2, D2 PAM-2)
CC(C)(C)OC(=O)N1CCC(CC2CC(c3cccc(Br)c3)=NO2)(C(=O)NCC2CCCCC2)CC1 (stereo unspecified)	none
Cc1cc(NC(=O)COCc2cc(-c3ccc(F)cc3)on2)ccc1Br	none (no result: D2 antagonist, D2 ag-2, D2 PAM-2)
Nc1ccc2nc(CCc3ccccc3)[nH]c2c1	none
COc1ccccc1N1CCN(C(=O)c2coc(=O)c(Br)c2)CC1	D2 antagonist 42.8
Cn1cnc2c(=O)oc3ccc(S(=O)(=O)N4CCN(c5cccc(Cl)c5)CC4)cc3c21	none (no result: D2 PAM-1, D2 antagonist, D2 ag-2, D2 PAM-2)
Cc1ccc(NC(=O)Cn2c3ccc(F)cc3c3nc4n(c(=O)c32)CCS4)cc1F	D2 PAM-1 35
COc1ccc(C2c3cccn3CCN2S(=O)(=O)c2ccc([N+](=O)[O-])cc2)cc1 (stereo unspecified)	none (no result: D2 antagonist, D2 ag-2, D2 PAM-2)
COc1cc(COCC(O)CN2CCN(Cc3ccccc3)CC2)cc(OC)c1OC (stereo unspecified)	none
Cc1cc2nc3c(=O)n(C4CCCCC4)c(=O)[nH]c3nc2cc1N	D2 ag-1 61.4
CN(C(=S)Nc1ccc(Oc2ccccc2)cc1)c1ccc(O)cc1	D2 ag-2 inconclusive, D2 PAM-2 82
Cc1cccc(Cn2cccc2CNS(=O)(=O)c2ccccc2F)c1	none (no result: D2 antagonist, D2 ag-2, D2 PAM-2)
CCSc1ncc(Cl)c(C(=O)N(Cc2ccccc2)c2ccc(OC)cc2)n1	none (no result: D2 antagonist, D2 ag-1, D2 ag-2, D2 PAM-2)
COc1cccc(N2CCN(Cc3ccsc3)CC2)c1	D2 antagonist 48
Cc1ccccc1-n1ncc(C(C)NC(=O)c2ccccc2)c1C (stereo unspecified)	D2 antagonist 36
O=C(NC1CCCCCCC1)c1cccnc1	none
COc1cccc(NC(=S)Nc2cc(C)cc(C)n2)c1	D2 antagonist 44
Cc1ccc2c(c1)c1c(c(=O)n(-c3ccccc3C)c(=O)n1Cc1cccc(F)c1)n2C	none (no result: D2 antagonist, D2 ag-1, D2 ag-2, D2 PAM-2)
C=CCNC(=S)NCc1ccccc1	none
COc1ccc(C2=NN(C(=O)CSc3nc(=O)n4cc(C)ccc4n3)C(c3ccc(C)cc3)C2)cc1 (stereo unspecified)	D2 antagonist 41
COC(=O)CN1C(=O)C(C)(C)c2cc(S(=O)(=O)NCc3ccc(Cl)cc3)ccc21	none (no result: D2 antagonist, D2 ag-2, D2 PAM-2)
CCN(C(=O)c1cc2c(s1)-c1ccccc1OC2)c1cccc(C(F)(F)F)c1	none (no result: D2 antagonist, D2 ag-2, D2 PAM-2)
CN(CC1CCN(CCc2cccc(C(F)(F)F)c2)CC1)C(=O)c1ccc(F)cc1F	D2 antagonist 64.5
CC(C)N(Cc1nc(-c2ccccc2)no1)C(=O)CN1C(=O)c2ccccc2C1=O	D2 PAM-1 36
CN(C(=O)COC(=O)c1cc(F)c(F)cc1Cl)c1ccccc1	D2 antagonist 32
CSc1nc(C)cc(/C=C\c2ccccc2)c1C#N	D2 PAM-1 41.4
COc1ccc(N2CCN(C(=O)c3nc(-c4ccc(Cl)cc4)n4c3CCCCC4)CC2)cc1	none (no result: D2 antagonist, D2 ag-2, D2 PAM-2)
O=C(N/N=C/c1cccc2ccccc12)c1cc2ccccc2o1	D2 antagonist 52
CCCOc1ccc(CNC(=O)CN2C(=O)c3cccnc3Oc3ccc(C)cc32)cc1	none (no result: D2 antagonist, D2 ag-2, D2 PAM-2)
N#CC1=C(c2ccccc2)/C(=C/c2ccccc2)OC1=O	D2 antagonist 35.4
CCNC(=O)COC(=O)CCC(=O)c1cccs1	D2 antagonist 51.3
Cc1ccc(-c2c(CN3CCN(c4cc(Cl)ccc4C)CC3)csc2C)cc1	none (no result: D2 antagonist, D2 ag-2, D2 PAM-2)
CCc1ccc(CNC(=O)CCCN2C(=O)CCn3nc(-c4cccn4C)cc32)cc1	none (no result: D2 PAM-1, D2 antagonist, D2 ag-2, D2 PAM-2)
COc1ccc(N2CCN(CCCn3c(=S)[nH]c4ccccc4c3=O)CC2)cc1	none
Cc1cccc(-c2nc3c4ccccc4nc(NCc4ccc(Cl)cc4)n3n2)c1	none (no result: D2 antagonist, D2 ag-1, D2 ag-2, D2 PAM-2)
Cc1ccc(-c2cc(C(=O)N(Cc3ccccc3)Cc3ccco3)no2)cc1F	none (no result: D2 antagonist, D2 ag-2, D2 PAM-2)
Cc1cc(=O)n(CCO)c(O)c1C#N	D2 PAM-2 52
